Source: PubChem
This is a sample that favours compounds with a hit; in the whole collection about 4.6% have one here.
tim10-1 inh – growth inhibitors of tim10-1 mutant yeast, primary screen, luminescence, uHTS; S. cerevisiae tim10-1 ts strain growth, BacTiter-Glo, 24 h; 330,000 compounds, 2.2% hits; inhibition, % at 20 µM;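 active = inhibition of at least 40%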;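 note: mutant grown at 25 °C; 0% = DMSO wells with yeast and 100% = wells holding no yeast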
NLRP3 yeast inh – NALP3 inflammasome inhibitors in reconstituted yeast, primary screen, luminescence, uHTS. Yeast reconstituted NLRP3/ASC/caspase-1, beta-gal luminescence, 24 h. inhibition, % at 10 µM. 330,000 compounds, 0.39% hits. AID 2825, 2010;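 active = inhibition of 50% or more; inactive = inhibition below 50%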;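 note: plate controls were induced DMSO wells for no effect and uninduced yeast grown without galactose for full effect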
SKKanGAS inh – S. pyogenes SKKanGAS growth inhibitors in kanamycin, primary screen, streptokinase expression inhibitor project, SKKanGAS strain, BacTiter-Glo luminescence. 300,000 compounds, 1.3% hits. 6 h. AID 1662, 2009. inhibition, % at 7.5 µM;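 active = mean replicate score, as percent of positive control median, at least 50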;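 note: strain carries kanamycin resistance gene driven by streptokinase promoter and grows in 40 µg/ml kanamycin; loss of luminescence reflects streptokinase promoter inhibition or plain growth inhibition; 0% = median of DMSO wells and 100% = positive control at its reference dose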
tim23-1 inh – growth inhibitors of tim23-1 mutant yeast, primary screen, luminescence, uHTS; S. cerevisiae tim23-1 growth, BacTiter-Glo luminescence, 24 h; inhibition, % at 20 µM; 330,000 compounds, 1.3% hits; AID 463212, 2010;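 active = growth inhibition of the mutant yeast at or above 50%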;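 note: temperature-sensitive mutant grown at 25 °C; plate controls were DMSO-treated mutant yeast for no effect and medium wells lacking yeast for full effect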
TIM10 inh – growth inhibitors of isogenic TIM10 control yeast, primary screen, counter-screen for tim10-1 yeast inhibitor project, luminescence, uHTS; S. cerevisiae TIM10 strain growth, BacTiter-Glo luminescence, 24 h; inhibition, % at 10 µM; 330,000 compounds, 1.4% hits; AID 463195, 2010;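 active = inhibition of 40% or more at the single tested concentration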;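 note: wild-type TIM10 isogenic control strain grown at permissive 25 °C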
tim23-1 confirm – tim23-1 mutant yeast growth inhibitors, confirmation, luminescence, single concentration; shares compounds with tim23-1 inh; S. cerevisiae tim23-1 growth, BacTiter-Glo luminescence, 24 h; inhibition, % at 20 µM; 4,400 compounds, 83% hits; AID 463218, 2010;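 active = inhibition above about 39% in either of two replicate wells at 20 µM, limit read from the data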;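 note: temperature-sensitive tim23-1 mutant grown at 25 °C; 0% = DMSO wells with yeast and 100% = medium wells without yeast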
* = called active by the depositor; . = not tested or not shown.

SMILES | tim10-1 inh | NLRP3 yeast inh | SKKanGAS inh | tim23-1 inh | TIM10 inh | tim23-1 confirm
CCCCCc1nc2c(c(=O)c3ccccc3n2C)c(=O)n1C1CCCCCC1 | -40 | 36 | 94* | 70* | 0 | -34
O=S(=O)(NC1CCCCCCC1)OCC(Cl)(Cl)Cl | 27 | 40 | 6 | 50* | 26 | 59*
C=C1[C@H]2CC[C@H]3[C@]4(C)C[C@H](O[C@@H]5OC(CO)[C@@H](OSOOO)[C@H](OS(=O)(=O)O)[C@H]5OC(=O)CC(C)C)C[C@@H](C(=O)O)[C@H]4CC[C@]3(C2)[C@H]1O (stereo partly specified) | 7 | 1 | . | 18 | 2 | .
CC1(C)OC(c2ccccc2)=C/C(=C/C=C2C(=O)NC(=S)NC2=O)O1 | 25 | 15 | -5 | 57* | 21 | 63*
Cc1ncc(CNC(=O)N(CCCl)N=O)c(N)n1 | 20 | 22 | . | 8 | 21 | .
COC(=O)C1=C(c2cccc(C#N)c2)C[C@@H]2CC[C@H]1N2C(=O)NCc1cccc2ccccc12 | 13 | 8 | . | 30 | 9 | .
Cc1ccc(-c2nn(Cc3ccccc3)cc2C=O)cc1 | 18 | 29 | 1 | 57* | 27 | 55*
Ic1ccccc1CN[C@@H]1C2CCN(CC2)[C@@H]1C(c1ccccc1)c1ccccc1 | 15 | 26 | . | 14 | 28 | .
CC(=O)OC1C=CC2[C@H]3Cc4ccc(O)c5c4[C@@]2(CCN3C)C1O5 (stereo partly specified) | 8 | 6 | . | 13 | 0 | .
O=c1c2ccccc2nc(/C=C/c2ccccc2)n1-c1ccccc1O | 25 | 16 | 18 | 51* | 18 | 44*
CCC(C)NC(=O)c1c(N)n(CCCOC)c2nc3ccccc3nc12 (stereo unspecified) | 39 | 11 | 5 | 53* | 25 | 48*
Cc1ccccc1-n1c(/C=C/c2ccccn2)nc2ccccc2c1=O | 34 | 18 | -8 | 52* | 7 | 43*
C[C@]12CCC3C(CC[C@H]4C[C@H](O)CC[C@]34C)C1[C@@H](O)C[C@@H]2O (stereo partly specified) | -13 | 31 | . | 0 | -15 | .
COP(=O)(OC)/C(C=O)=N/Nc1ccc([N+](=O)[O-])cc1 | 9 | 16 | 1 | 52* | 10 | 50*
O=C1CN(O)C(c2ccccc2Cl)=c2cc(Br)ccc2=N1 | 9 | -7 | -2 | 8 | 9 | .
Cc1cc(C(=O)OCC(=O)Nc2ccccc2F)c(C)n1C1CC1 | 10 | 41 | . | 13 | 6 | .
